# Screening data deposited in PubChem BioAssay by National Center for Advancing Translational Sciences (NCATS).
# Compounds with a hit are over-represented: about 12% of the library has one in this group of screens.
# PLK1 PBD inh: inhibitors of human PLK1 polo-box domain binding | P53350 | Plk1 PBD binding of FITC phosphopeptide, fluorescence polarization | Potency, µM, for the others: max response, negative = inhibition, hits mostly inhibitors | 360,000 tested, 2.8% active; note: series mostly up to about 57 µM; % is set by controls: 0 for no effect and ±100 for the full control effect; nearly all actives have a fitted effect of over 65% in size
# HP1b chromo inh: inhibitors of HP1-beta chromodomain binding to methylated histone tails. P83916. AlphaScreen HP1-beta / biotin-H3K9me3 peptide binding. Potency, µM (series often up to 114 µM), inactives show at the highest dose activity change, negative = inhibition, hits mostly inhibitors. 390,000 tested, 0.56% active. AID 540317; note: nearly all actives have a fitted effect of over 70% in size
#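 AlphaScreen: HP1-beta (50 nM) preformed 30 min with biotin-H3(1-18)K9me3 peptide (50 nM) in PBS pH 7.4, 0.01% Tween-20. Compound added for 30 min at RT, then streptavidin donor/nickel chelate acceptor beads (10 ug/mL) for 30 min.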
# BAZ2B block: blocks human BAZ2B; Q9UIF8; AlphaScreen BAZ2B-H3K14Ac peptide displacement; Potency, µM (top dose mostly 114 µM), for the others: at the top dose activity change, negative = inhibition, actives largely listed as inhibitors; 360,000 tested, 4.4% active; note: % is set by controls: 0 for no effect and ±100 for the full control effect; nearly all actives have a fitted effect of over 60% in size
#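 AlphaScreen displacement: compounds (up to 110uM) incubated 30 min at room temperature with a preformed 50 nM BAZ2B/50 nM biotinylated H3K14Ac peptide complex in PBS pH 7.4 with Tween-20. Donor and acceptor beads at 10 ug/mL final added, 20 min light-protected before reading.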
# Sfp inh: inhibitors of Bacillus subtilis Sfp phosphopantetheinyl transferase | Potency, µM, inactives show largest response in the series, negative = inhibition, actives largely listed as inhibitors | Biochemical Sfp PPTase activity, qHTS | Q9F4F7 | 310,000 tested, 3.5% active | AID 1490;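 note: the enzyme is Sfp with the accession as filed and its product quenches rhodamine fluorescence; 0% = enzyme reaction without inhibitor and -100% = no enzyme wells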
#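 Compounds were incubated with enzyme (final 15 nM) for 15 min at room temperature before substrate addition started the reaction. Fluorescence at 525 nm excitation, 598 nm emission was recorded immediately and after 30 minutes.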
# G9a block: G9a (human) methyltransferase inhibition | AID 504332 | Q96KQ7 | G9a H3K9 monomethylation, AlphaScreen, 2 h | 350,000 tested, 8.8% active | Potency, µM (series often up to 102 µM), without a hit: at the top dose activity, negative = inhibition, actives largely listed as inhibitors; note: % is set by controls: 0 for no effect and ±100 for the full control effect; nearly all actives have a fitted effect of over 75% in size
#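 Methyltransferase reactions run at room temperature for 2 h (20 nM enzyme, 500 nM biotin-H3K9 peptide, 20 uM SAM) after a 15 min compound preincubation; product detected by AlphaScreen beads and anti-H3K9me1 antibody.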
# JMJD2A Tudor inh: blocks the human JMJD2A Tudor domain; AlphaScreen JMJD2A-Tudor / H3K4me3 peptide binding; Potency, µM (top dose mostly 114 µM), for inactives: at the top dose activity change, negative = inhibition, hits mostly inhibitors; 390,000 tested, 4.4% active; note: % is set by controls: 0 for no effect and ±100 for the full control effect; nearly all actives have a fitted effect of over 50% in size
# Active calls of the source: *; ? = inconclusive; nt = no result given; [ ] = dose if it differs, or a comment. Calls come from the whole dose curve; as a rule, active = well fitted curve in the direction sought with a large enough effect; inconclusive = small, poorly fitted or top-dose-only effect, or another doubt; inactive = no such curve, though single readings can be large; an effect the other way counts as inactive or inconclusive. Potency is the fitted concentration of half-maximal effect.
SMILES,PLK1 PBD inh,HP1b chromo inh,BAZ2B block,Sfp inh,G9a block,JMJD2A Tudor inh
Cc1[nH][nH]c(=O)c1C(c1c(C)[nH][nH]c1=O)c1cn(Cc2cccc3ccccc23)c2ccccc12,7.52µM*,28.2µM*,?,-15.4%,44.7µM*,-26.7%[11.4 µM]
CN(CCCNC(=O)CCC(=O)N1CCOc2ccc(Cl)cc21)Cc1ccccc1,-2.0%,26.8%,-3.8%,15.4%,20.3%,-4.1%
CC(C)=Cc1oc2ccc([N+](=O)[O-])cc2c1N1CC(C)OC(C)C1 (stereo unspecified),-3.2%,?,63.1µM*,-9.2%,14.1µM*,-11.9%
CN1CCCN(Cc2ccccc2Br)CC1,-6.8%,?,?,79.4µM*,22.4µM*,0.891µM*
N[C@@H](Cc1ccc(O)c(I)c1)C(=O)O,nt,nt,6.1%,-6.4%,6.6%,nt
COc1ccc(S(=O)(=O)N/N=C(/C)c2ccncc2)cc1OC,-13.9%,45.4%,-24.2%,-5.2%,11.2µM*,-17.2%
COc1ccc(Cl)cc1C(=O)NCc1nc(-c2cccc(C)c2)no1,nt,38.4%,4.1%,nt,9.0%[59 µM],-8.0%
C=C(Cl)COc1cc(C)cc2oc(=O)cc(CC)c12,-4.3%,43.6%,-2.8%,7.2%,1.0%,4.1%
CN(C(=O)CSc1nc2ccccc2[nH]1)C1CCS(=O)(=O)C1 (stereo unspecified),-0.2%,19.9%,12.1%,nt,?,7.1%
Oc1c(N=Nc2ccccn2)ccc2ccccc12,-10.5%,5.01µM*,3.16µM*,-14.9%,18.9%[0.501 µM],2.82µM*
O=C(/C=C/c1ccccc1)Oc1ccc(C(=S)N2CCOCC2)cc1,-14.6%,13.5%,-0.5%,-10.7%,-24.4%,-15.0%[11.4 µM]
Cn1cccc1C(=S)N1CCOCC1,?,-15.1%,9.0%,-26.7%,?,-10.5%
NCCC[C@H](N)CC(=O)N[C@H]1CNC(=O)[C@@H]([C@@H]2C[C@H](O)N=C(N)N2)NC(=O)/C(=C/NC(N)=O)NC(=O)[C@@H](CO)NC(=O)[C@@H](CO)NC1=O,nt,nt,nt,24.9%,22.7%[21.5 µM],nt
Cc1[nH]cnc1CSCCN,-7.8%,-5.8%,?,7.08µM*,?,1µM*
Cn1ncc(C(N)=O)c1NC(=S)NC(=O)c1ccc(Br)o1,?,-8.2%,-27.9%,-86.6%,17.8µM*,-11.6%
O=C(O)C1OC(C(=O)O)C(C(=O)O)C1C(=O)O (stereo unspecified),7.5%,-13.1%,nt,nt,nt,20µM*
c1cnc(N2CCN(Cc3c[nH]c4ccccc34)CC2)nc1,-7.0%,5.5%,-7.7%,9.4%,?,-22.2%
C=C(C)C(=O)Nc1cccc(C2=NOC3(C2)C[C@H](C(N)=O)N(C(=O)CC)C3)c1 (stereo partly specified),-22.3%,10µM*,3.55µM*,2.3%,?,7.94µM*
N#CCCN(C(=O)COC(=O)c1ccc2ccccc2n1)c1ccccc1,-8.2%,22.8%,-4.3%,nt,7.7%[2.33 µM],-7.5%
CN(C)S(=O)(=O)c1cccc(NC(=S)Nc2cc(Cl)cc(Cl)c2)c1,?,-10.8%,0.9%,50.1µM*,?,-16.7%
CS(=O)(=O)N(CC(=O)NCc1ccccn1)Cc1ccc(Cl)cc1,-25.0%,29.2%,?,1.7%,?,11.2µM*
CCOC(=O)C1=C(N)Oc2ccc(Br)cc2[C@@H]1[C@@H](C#N)C(=O)OCC,nt,nt,nt,-4.5%,nt,nt
CC(C)Cn1c(/C=C/c2ccco2)nc2ccccc21,-20.5%,8.2%,-35.4%,35.5µM*,7.94µM*,-16.2%
C[C@H](N=C(NC#N)Nc1ccncc1)C(C)(C)C,nt,nt,nt,-5.7%,9.3%[21.5 µM],nt
CC1CCN(C(=O)Cn2cc(SCC(=O)Nc3ccccc3C(F)(F)F)c3ccccc32)CC1,nt,42.7%,2.7%,nt,-4.7%[59 µM],-28.6%
CC1(C(=O)Nc2ccc(F)c(Cl)c2)Cc2c(-c3ccccc3)ccnc2O1 (stereo unspecified),2.6%,nt,nt,nt,nt,nt
